In the supplement of paper PMC3545927:
The other results are listed elsewhere or left out. The hit rate among all sequences tested is not known here.

Biological target: furin, P09958
Assay: furin cleavage Z-score vs untreated control; higher = more cleavage, active = 3.5 or more, inactive = 1 or less, 8 variable residues between constant flanks
How it was run: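 The cleavage Z-score was derived for purified furin acting on 8-mer peptides held on magnetic beads and fused to a cDNA oligonucleotide. Digests lasted 7.5, 15 or 30 min at 1:10 enzyme:substrate in 50 mM HEPES pH 7.5 with CaCl2 and NaCl. Sequencing counts of released DNA, log-transformed against furin-free reactions, were lowess-adjusted and scaled by median absolute deviation.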

furin, P09958, sequence (P09958 whole entry): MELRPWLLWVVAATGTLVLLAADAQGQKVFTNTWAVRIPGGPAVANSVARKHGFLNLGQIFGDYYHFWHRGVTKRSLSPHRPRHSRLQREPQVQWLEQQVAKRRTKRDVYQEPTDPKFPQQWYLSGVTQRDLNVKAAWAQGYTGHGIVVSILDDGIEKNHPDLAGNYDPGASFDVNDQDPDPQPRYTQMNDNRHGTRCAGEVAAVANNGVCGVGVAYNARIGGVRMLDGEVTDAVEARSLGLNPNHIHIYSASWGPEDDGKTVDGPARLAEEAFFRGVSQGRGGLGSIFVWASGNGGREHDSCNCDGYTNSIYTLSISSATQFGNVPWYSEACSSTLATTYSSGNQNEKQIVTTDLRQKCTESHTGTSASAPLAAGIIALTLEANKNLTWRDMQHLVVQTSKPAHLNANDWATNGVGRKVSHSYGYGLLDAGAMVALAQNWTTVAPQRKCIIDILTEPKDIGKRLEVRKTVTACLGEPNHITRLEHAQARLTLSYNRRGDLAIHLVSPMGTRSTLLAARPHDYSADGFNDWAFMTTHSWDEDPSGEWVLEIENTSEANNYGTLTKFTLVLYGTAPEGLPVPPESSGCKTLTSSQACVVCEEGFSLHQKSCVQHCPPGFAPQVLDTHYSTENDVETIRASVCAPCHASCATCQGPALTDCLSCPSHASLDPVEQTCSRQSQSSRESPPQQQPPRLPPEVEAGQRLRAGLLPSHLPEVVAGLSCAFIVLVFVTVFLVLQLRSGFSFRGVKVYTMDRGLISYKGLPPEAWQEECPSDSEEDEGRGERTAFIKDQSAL

Sequence	furin cleavage Z-score (7.5 min)	furin cleavage Z-score (15 min)	furin cleavage Z-score (30 min)
CAMWECSQHLAGNASASA [HC1688]	0.266 (inactive)	1.15	1.3
CADTPCSGSWAGNASASA [HC1831]	-0.725 (inactive)	-0.574 (inactive)	-0.127 (inactive)
CALGVRVCEKAGNASASA [HC1453]	-0.269 (inactive)	-0.873 (inactive)	-1.56 (inactive)
CAIAAAGQLDAGNASASA [HC1640]	0.168 (inactive)	-0.469 (inactive)	-1.87 (inactive)
CASRDRRRREAGNASASA [FS-195]	10.8 (active)	10.8 (active)	7.22 (active)
CAKRSRRIRPAGNASASA [FS-1461]	-0.256 (inactive)	1.6	0.134 (inactive)
CAKRARVVREAGNASASA [FS-262]	9.07 (active)	8.16 (active)	7.16 (active)
CAKRLRRRREAGNASASA [FS-1224]	6.7 (active)	5.88 (active)	4.7 (active)
CAFLATCINGAGNASASA [HC695]	-1 (inactive)	-1.97 (inactive)	0.404 (inactive)
CALVGSATLCAGNASASA [HC293]	-0.853 (inactive)	-0.387 (inactive)	-0.923 (inactive)
CARREVPCHRAGNASASA [HC2433]	0.899 (inactive)	1.63	1.91
CAREPRLVGGAGNASASA [FS-2136]	-1.44 (inactive)	-0.28 (inactive)	0.256 (inactive)
CAATCINGVCAGNASASA [HC696]	-1.44 (inactive)	-0.421 (inactive)	-0.171 (inactive)
CAAAWETARHAGNASASA [HC1568]	0.137 (inactive)	0.318 (inactive)	-0.358 (inactive)
CAYRCRRPRHAGNASASA [FS-1621]	0.22 (inactive)	1.07	0.99 (inactive)
CATRRRTPRPAGNASASA [FS-1293]	-0.0603 (inactive)	-0.269 (inactive)	0.573 (inactive)
CAFSPRRHWTAGNASASA [HC307]	0.332 (inactive)	-0.669 (inactive)	-0.85 (inactive)
CARPGRLDRHAGNASASA [FS-917]	1.02	-0.871 (inactive)	0.899 (inactive)
CAFQNRRARHAGNASASA [FS-1589]	9.77 (active)	11.1 (active)	10.3 (active)
CAFVAPGERPAGNASASA [HC911]	-1.27 (inactive)	-0.656 (inactive)	-0.848 (inactive)
CAAAARRRRHAGNASASA [FS-638]	5.47 (active)	5.84 (active)	3.86 (active)
CARHGRRRRHAGNASASA [FS-1156]	10.6 (active)	11.5 (active)	8.22 (active)
CASTRRRPRHAGNASASA [FS-1170]	4.52 (active)	3.46	2.74
CATWVLVGGVAGNASASA [HC990]	0.127 (inactive)	-1.42 (inactive)	0.528 (inactive)
CAAYAAQGYKAGNASASA [HC782]	-0.0157 (inactive)	-1.07 (inactive)	-0.556 (inactive)
CAREFRIIFDAGNASASA [FS-2002]	-0.0827 (inactive)	-0.962 (inactive)	-0.343 (inactive)
CAPCEPEPDVAGNASASA [HC1241]	-0.464 (inactive)	0.432 (inactive)	-0.805 (inactive)
CATTPVSGSWAGNASASA [HC43]	-0.371 (inactive)	0.0296 (inactive)	0.074 (inactive)
